In the library only some 1.2% were active in any assay of this set; here they are far more common.
NPR2 activator = human GC-B receptor activators, primary screen, HEK293 GC-B cells, cGMP TR-FRET, EC30 CNP; Atrial natriuretic peptide receptor 2 (Homo sapiens), P20594; 0% at EC30 CNP, 100% saturating CNP; activation, % at 10 µM; actives 0.11% (n = 370,000); AID 1920062, 2024;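 active = activation at 10 µM reaching about 35% in either raw or pattern-adjusted values, limit read from the data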
Neddylation inh = inhibitors of cullin neddylation, primary screen, biochemical, TR-FRET, uHTS, NAE and Ubc12. actives 0.58% (n = 360,000). NEDD8-conjugating enzyme Ubc12 (Homo sapiens) + NEDD8-activating enzyme E1 regulatory …. inhibition, % at 25 µM. AID 651699, 2012; in the data active = inhibition above about 36%
Target sequence (P61081 whole entry, looked up): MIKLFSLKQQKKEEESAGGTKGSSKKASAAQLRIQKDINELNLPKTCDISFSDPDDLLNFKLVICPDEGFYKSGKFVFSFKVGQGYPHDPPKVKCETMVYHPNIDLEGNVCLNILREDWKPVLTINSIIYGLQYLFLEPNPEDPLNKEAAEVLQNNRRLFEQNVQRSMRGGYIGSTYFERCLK
Target sequence (Q13564 whole entry, looked up): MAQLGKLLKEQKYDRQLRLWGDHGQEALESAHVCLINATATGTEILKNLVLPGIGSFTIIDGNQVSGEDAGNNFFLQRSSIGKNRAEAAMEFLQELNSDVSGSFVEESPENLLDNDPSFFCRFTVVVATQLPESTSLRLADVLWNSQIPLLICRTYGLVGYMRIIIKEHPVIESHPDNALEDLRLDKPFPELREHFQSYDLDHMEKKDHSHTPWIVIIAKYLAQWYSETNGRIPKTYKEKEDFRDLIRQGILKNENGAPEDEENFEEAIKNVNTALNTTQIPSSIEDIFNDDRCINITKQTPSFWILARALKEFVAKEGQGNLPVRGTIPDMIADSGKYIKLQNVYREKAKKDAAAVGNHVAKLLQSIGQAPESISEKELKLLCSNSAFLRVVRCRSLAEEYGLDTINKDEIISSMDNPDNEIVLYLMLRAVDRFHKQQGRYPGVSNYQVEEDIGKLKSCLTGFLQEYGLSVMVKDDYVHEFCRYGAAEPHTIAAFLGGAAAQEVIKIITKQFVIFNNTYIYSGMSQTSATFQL
GC-A act = GC-A stimulated cGMP production enhancers – HEK293 GC-A cells, cGMP TR-FRET, EC30 ANP, primary screen; Atrial natriuretic peptide receptor 1 (Homo sapiens), P16066; 0% at EC30 ANP, 100% saturating ANP; activation, % at 10 µM; actives 0.14% (n = 370,000); AID 1671463, 2021; in the data active = activation above about 40%
TLR4 MyD88 comp = inhibitors of TLR4-MyD88 association in cells, primary screen, cell-based, HeLa CL3-4, BLA complementation, FRET ratio | HeLa CL3-4 TLR4/MyD88 BLA complementation | actives 0.18% (n = 200,000) | Toll-like receptor 4 (Homo sapiens) + Myeloid differentiation primary response protein … | inhibition, % at 8.4 µM; in the data active = inhibition above about 25%;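 note: 0% = vehicle and 100% = reference inhibitor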
TLR9-MyD88 inh = inhibitors of TLR9-MyD88 association in cells, primary screen, cell-based, CHO, BLA complementation, fluorescence. Toll-like receptor 9 (Homo sapiens) + Myeloid differentiation primary response protein …. CCF4 FRET ratio. inhibition, % at 4.98 µM. actives 0.21% (n = 340,000);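 active = inhibition above the mean over all tested compounds plus 3 SD, cut at about 21% in these data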;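 note: 0% = DMSO only wells and 100% = clavulanate BLA inhibitor control wells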
NOD2 RIPK2 PPI = NOD2-RIPK2 binding disruptors in cells, primary screen, fluorescence, CHO cells, BLA complementation | CCF4 ratio | inhibition, % at 4.98 µM | actives 0.38% (n = 360,000) | AID 624267, 2012; in the data active = inhibition above about 21%;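 note: 0% = vehicle only and 100% = reference blocker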
Neddyl conf = blockade of NEDD8 conjugation to cullin – biochemical, TR-FRET, single concentration, confirmation. calls only at 25 µM. actives 13% (n = 1,800). AID 652217, 2013. TR-FRET cullin neddylation biochemical assay. shares compounds with Neddylation inh; in the data active = inhibition above about 40%;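 note: neddylation substrate is the cullin 1 ring ligase complex with SKP2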
* hit, by the source's call; i = inactive; · = no result shown; + = active, no number.

SMILES	NPR2 activator	Neddylation inh	GC-A act	TLR4 MyD88 comp	TLR9-MyD88 inh	NOD2 RIPK2 PPI	Neddyl conf
CN(C)c1cccc(C(=O)NCCCSc2ccccc2)c1	1.5	48.8*	3.0	·	1.4	-8.5	·
O=C(CCl)c1ccc2c(c1)CCN2C(=O)C1CC1	·	·	·	19.3	·	·	·
COC(=O)C(C(C)C)N1CCc2c(C)nc3c(C#N)cnn3c21 (configuration not stated)	0.1	46.7*	-1.1	6.7	9.5	8.7	+
c1ccc2c(c1)-c1cccc3cncc-2c13	-4.9	40.1*	0.7	·	-1.0	-1.7	i
CCCc1cc(=O)n2[nH]c(-c3cc(OC)c(OC)c(OC)c3)nc2n1	0.8	39.0*	2.7	2.8	5.7	4.3	i
Nc1nc2cc3c(cc2cc1C(=O)NCc1cccnc1)OCO3	5.8	·	0.9	·	·	·	·
CN(C)CCNC(=O)c1c(NC(=O)c2ccccc2)sc2c1CCCC2	-18.0	33.1	-11.7	·	-0.7	-6.4	·
CCCn1nc(-c2ccccc2)c2nc3ccccc3nc21	-21.9	·	-1.1	15.8	·	·	·
Cc1csc(SCC(=O)Nc2ccccc2C)n1	2.0	-6.7	-1.4	·	-15.7	-0.7	·
O=C(c1cnn2c(C(F)F)cc(-c3ccccc3)nc12)N1CCOCC1	2.7	41.1*	4.5	-0.6	-8.3	-5.6	i
Cc1cc(/C=c2\sc3nc4ccccc4n3c2=O)c(C)n1-c1ccc(C(=O)O)cc1	4.8	40.4*	1.6	-1.1	0.3	12.6	·
C[C@@H]1OC(C2CCCCC2)N(C)[C@H]2C[C@H]3c4cc(N5CCOCC5)ccc4CCN3C[C@@H]12 (some centres not stated)	2.7	·	4.3	·	·	·	·
Nc1cccc2c(=O)c3ccccc3[nH]c12	-1.4	11.3	-6.3	·	0.2	0.0	·
COc1ccc(CNC(=O)c2cccc3c(-c4cccc(C(N)=O)c4)coc23)cc1OC	37.7*	0.4	32.6	·	·	-8.3	·
O=c1[nH]c(=S)[nH]c2c1C(c1cccc(C(F)(F)F)c1)OC(CCc1ccccc1)C2 (configuration not stated)	-5.3	-23.3	-6.6	·	·	3.5	·
NC(=O)CC1C(=O)N(c2ccccc2)C(=S)N1NC(=O)c1ccccc1 (configuration not stated)	3.6	-2.0	2.1	·	8.1	-3.2	·
CC(C)(C)c1ccc(S(=O)(=O)N2CCC(c3cn4ccccc4n3)CC2)cc1	-1.1	·	-1.8	·	·	·	·
COc1cc(-c2nc3cnccn3c2Nc2ccccc2)ccc1O	-15.5	·	-4.5	1.6	2.3	-13.4	·
COc1ccc(NC(=O)NNC(=O)c2ccc3ccccc3c2O)c(OC)c1	-1.1	43.9*	1.6	·	4.9	-4.7	i
CCOc1ccc(-n2c(SCC(=O)c3ccccc3Cl)nnc2-c2ccncc2)cc1	-5.7	·	-4.0	·	·	·	·
O=C(N/N=C/c1cc(Br)ccc1O)C(=O)Nc1ccccc1OC(F)(F)C(F)F	-37.1	-2.2	-20.9	4.3	-5.0	5.6	·
CCOC(=O)N1C(=O)C[C@](Sc2ccc(OC)cc2)(C(=O)N2CCN(c3ncccn3)CC2)[C@H]1c1ccc(OC)cc1	-6.6	·	-1.2	·	·	·	·
O=C(Cc1nc2ccccc2[nH]1)N/N=C/c1ccccc1	0.5	-9.2	-0.4	1.8	-0.2	-6.5	·
Cc1c(Cl)ccc2sc(NC(=O)c3ccco3)nc12	-10.4	41.9*	16.5	·	-3.8	5.2	i
C=CCN(Cc1ccc2c(c1)OCO2)C(C#CCCCC)C(C)C (configuration not stated)	-8.1	·	-1.8	·	·	·	·
SMILES	NPR2 activator	Neddylation inh	GC-A act	TLR4 MyD88 comp	TLR9-MyD88 inh	NOD2 RIPK2 PPI	Neddyl conf
COC(=O)c1cn(-c2ccc(-c3noc4c3C(=O)N(CC(=O)N3CCOCC3)CC4)cc2)nn1	-4.9	·	2.8	·	·	·	·
CC(=O)c1cccc(Nc2ccc(C#N)cc2)c1	-5.7	8.5	-1.5	·	·	-0.8	·
Cc1cc(N2CCOCC2)nc(N2CCOCC2)c1C#N	-1.5	-4.2	4.0	·	4.0	-5.9	·
CCc1nnc(NC(=O)c2ccc(-c3ccccc3Cl)o2)s1	-4.5	45.3*	4.4	6.0	-5.7	-2.8	·
CCN(CC)S(=O)(=O)c1ccc(O)c(NC(=O)c2cc(-c3cc(OC)c(OC)c(OC)c3)nc3ccccc23)c1	·	38.3*	·	·	-2.5	-11.6	·
O=C(Nc1cc(Cl)cc(Cl)c1)c1coc(=O)c(Br)c1	6.4	40.1*	12.9	·	-1.3	-9.2	i
CCN(CC)CCOC(=O)c1ccc(N/C=C(/C#N)c2nc(-c3ccc4c(c3)OCO4)cs2)cc1	2.1	22.8	3.5	·	8.0	8.2	·
COc1ccc(-c2ccc(-c3nnc(Cc4ccc(OC)c(OC)c4)o3)cc2)cc1	-5.0	43.9*	3.2	17.1	-11.6	2.6	i
O=C(CSc1cccc2cccnc12)N/N=C/c1cccc(O)c1	1.6	42.6*	-1.4	-1.1	0.9	3.5	i
CCCCN(C)C(=O)CCC(=O)Nc1ccc2nc(N3CCN(C)CC3)cc(C)c2c1	2.4	45.2*	3.4	-24.9	2.7	-13.3	i
CN(C)c1ccc(/C=N/NC(=O)CCc2nc3ccccc3[nH]2)cc1	-3.7	40.7*	-4.6	·	-0.1	-11.6	+
O=S(=O)([N-]c1nc2ccccc2nc1-n1cc[n+](Cc2ccccc2)c1)c1ccccc1	-5.0	37.1*	-2.2	·	-3.8	-10.6	+
O=c1oc2ccc3ccccc3c2cc1-c1nnc(-c2ccccc2)o1	-5.6	·	-0.9	-0.2	-2.7	-2.2	·
Cn1c(=O)c2nc(NCc3ccccc3)cnc2n(C)c1=O	-1.2	63.7*	4.1	23.8	1.7	16.5	+
CCN(CC)c1ccc(/C=N\NC(N)=O)cc1	-3.3	40.2*	-4.5	1.5	7.5	-6.8	i
O=S(=O)(c1cccs1)N1CN(Cc2ccc(F)cc2)c2nc3ccccc3nc21	-0.7	8.4	0.0	1.2	1.4	9.0	·
CCN(CC)c1cc(C)c2cc(NC(=O)CNC(C)=O)ccc2n1	-4.2	42.8*	11.0	0.3	2.3	-18.8	+

Screens from PubChem BioAssay.
